Compound activity as filed in PubChem BioAssay.
A selection: hits, their analogues and other compounds. The true share with any hit is near 3.9%.
Peg3 prom inh-1 – inhibitors of Peg3 promoter. HeLa PEG-Prom luciferase reporter, luminescence, overnight. inhibition, % at 20 µM. 360,000 compounds, 1.7% hits. AID 588405;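 active means inhibition of at least 50% at 20 µM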
HIF-2a block – HIF-2a inhibition; 786-0 RCC cells HIF-2a reporter, luciferase luminescence, overnight; inhibition, % at 18.8 µM; 360,000 compounds, 0.72% hits;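 active means inhibition of the luminescence signal of 40% or more relative to plate controls, in a single-dose primary screen at 18.75 µM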
CF NFkB inh – cystic fibrosis NF-kB activation inhibition; inhibition, % at 5 µM; KKLEB NF-kB-GFP reporter, PAF-induced, GFP fluorescence overnight; 360,000 compounds, 0.86% hits; AID 588850;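 active means at least 50% inhibition at 5 µM, scaled per plate between neutral and stimulator controls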;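 further: PAF is a Pseudomonas aeruginosa culture filtrate used as stimulus; plate controls were PAF-stimulated DMSO wells for no effect and unstimulated DMSO wells for full effect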
KKLEB tox – counter-screen for CF NF-kB inhibitors: cytotoxicity | KKLEB CF airway cells viability, ATPlite luminescence, overnight; stronger effect = lower value; cells stimulated with P. aeruginosa culture filtrate | activity change (cytotoxicity), % at 5 µM | 360,000 compounds, 0.36% hits;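 active means corrected activity change at or below -50% at 5 µM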
TWEAK Fn14 block – inhibitors of TWEAK-Fn14 interaction signaling. TWEAK-stimulated Fn14 reporter cells, luciferase luminescence, 8 h. inhibition, % at 10 µM. 360,000 compounds, 2% hits; in the data active means inhibition above about 50%
TROY signal inh – inhibitors of TROY-dependent NF-kB signaling; Q293 LMP1-TROYcd NF-kB luciferase reporter, 4 h; inhibition, % at 10 µM; 360,000 compounds, 0.98% hits; AID 1347056;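 active means compounds whose plate-normalised and pattern-corrected inhibition of the luciferase reporter signal at the single screening dose is 50% or more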
Peg3 prom inh-2 – Peg3 promoter inhibition confirmation; shares compounds with Peg3 prom inh-1; HeLa PEG-Prom luciferase reporter, luminescence, overnight; inhibition, % at 20 µM; 1,300 compounds, 84% hits; AID 602417;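 active means at 20 µM dose, 40% or more inhibition averaged across four replicates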
The depositor's hits bear a star.

O=C(N/N=C/c1ccc(Br)s1)c1ccc([N+](=O)[O-])cc1 was read as Peg3 prom inh-1 12, HIF-2a block -6, CF NFkB inh -17, KKLEB tox 8, TWEAK Fn14 block -11 and TROY signal inh 0.
COc1ccc(NC(=O)CN(C)S(=O)(=O)c2cccc3nsnc23)cc1 was read as Peg3 prom inh-1 2, HIF-2a block 7, CF NFkB inh 16, KKLEB tox -8, TWEAK Fn14 block 12 and TROY signal inh 12.
`COc1ccccc1NC(=O)Nc1nc(C(N)CCc2ccccc2)cs1` (stereo unspecified) gave Peg3 prom inh-1 88*, HIF-2a block 4, CF NFkB inh -3, KKLEB tox -10, TWEAK Fn14 block 11, TROY signal inh 7 and Peg3 prom inh-2 95*.
COc1cc(NC(=O)c2c(F)c(F)c(F)c(F)c2F)c(OC)cc1Cl was read as Peg3 prom inh-1 70*, HIF-2a block 24, CF NFkB inh -14, KKLEB tox 14, TWEAK Fn14 block -60, TROY signal inh -28 and Peg3 prom inh-2 53*.
Screening c1ccc(-c2sc3ccccc3c2-c2ccc(OCCN3CCOCC3)cc2)cc1 returned Peg3 prom inh-1 14, HIF-2a block 11, CF NFkB inh 18, KKLEB tox -3, TWEAK Fn14 block -5 and TROY signal inh -2.
Screening CCn1nc(C)c(CN2CCN(Cc3cccc(OC)c3)C(CCO)C2)c1C (stereo unspecified) returned Peg3 prom inh-1 5, HIF-2a block 14, CF NFkB inh 16, KKLEB tox -12, TWEAK Fn14 block -28 and TROY signal inh 2.
Screening Nc1cccc2nc3ccccc3cc12 returned Peg3 prom inh-1 95*, HIF-2a block 5, CF NFkB inh -89, KKLEB tox -8, TWEAK Fn14 block -32, TROY signal inh -62 and Peg3 prom inh-2 99*.
`Cc1ccc2[nH]c(=O)c(C3C(C#N)=C(N)Oc4c3ccc3cccnc43)cc2c1` (stereo unspecified) gave Peg3 prom inh-1 50*, HIF-2a block 10, CF NFkB inh -23, KKLEB tox 8, TWEAK Fn14 block 5, TROY signal inh 9 and Peg3 prom inh-2 48*.
Screening CC(C)(C)c1ccc(C(=O)Nc2ccc(C(=O)NCc3cccnc3)cc2)cc1 returned Peg3 prom inh-1 -61, HIF-2a block -48, CF NFkB inh 7, KKLEB tox 4, TWEAK Fn14 block -21 and TROY signal inh -18.
`CC(/C=C/c1ccccc1)=N/NC(=O)c1cc([N+](=O)[O-])cc([N+](=O)[O-])c1` gave Peg3 prom inh-1 51*, HIF-2a block 13, CF NFkB inh 17, KKLEB tox 4, TWEAK Fn14 block -13, TROY signal inh 10 and Peg3 prom inh-2 51*.
`CN(C)c1ccc(NC(=S)c2ccccn2)cc1` gave Peg3 prom inh-1 90*, HIF-2a block 54*, CF NFkB inh -11, KKLEB tox -55*, TWEAK Fn14 block 99*, TROY signal inh 81* and Peg3 prom inh-2 66*.
`COc1cccc(CN(C)Cc2cc(=O)oc3c(C)c(C)ccc23)c1` gave Peg3 prom inh-1 -21, HIF-2a block -103, CF NFkB inh -1, KKLEB tox -3, TWEAK Fn14 block -29 and TROY signal inh -5.
Screening CC1(C)CC(NC(=O)c2sc3cc(Cl)ccc3c2Cl)CC(C)(C)N1 returned Peg3 prom inh-1 91*, HIF-2a block -48, CF NFkB inh 5, KKLEB tox -13, TWEAK Fn14 block -19, TROY signal inh 11 and Peg3 prom inh-2 100*.
For COc1ccc(S(=O)(=O)N(C)C)cc1NC(=O)[C@H](Cc1ccccc1)N1C(=O)c2ccccc2C1=O the results were Peg3 prom inh-1 -4, HIF-2a block 18, CF NFkB inh 3, KKLEB tox 6, TWEAK Fn14 block 1 and TROY signal inh -3.
For Cc1cc(-c2ccccc2)nc(N/N=C/c2ccc(O)cc2)n1 the results were Peg3 prom inh-1 -210, HIF-2a block -222, CF NFkB inh -24, KKLEB tox -10, TWEAK Fn14 block 16 and TROY signal inh -18.
For Cc1cc(C)cc(NC(=O)Cn2c(=O)oc3cc(S(=O)(=O)N4CCC(C)CC4)ccc32)c1 the results were Peg3 prom inh-1 68*, HIF-2a block 11, CF NFkB inh 19, KKLEB tox 3, TWEAK Fn14 block -1, TROY signal inh 4 and Peg3 prom inh-2 44*.
`CC(=O)NC(c1ccc(Cl)cc1)c1ccc2cccnc2c1O` (stereo unspecified) gave Peg3 prom inh-1 60*, HIF-2a block 17, CF NFkB inh 6, KKLEB tox -32, TWEAK Fn14 block 19, TROY signal inh 26 and Peg3 prom inh-2 70*.
`Cc1cc(C)cc(NS(=O)(=O)c2ccc3[nH]cc(C(=O)NCc4ccco4)c(=O)c3c2)c1` gave Peg3 prom inh-1 55*, HIF-2a block 24, CF NFkB inh -10, KKLEB tox 0, TWEAK Fn14 block 13, TROY signal inh 14 and Peg3 prom inh-2 71*.
`CCOc1ccc(C(=O)CCC(=O)N2CCN(c3ncccn3)CC2)cc1` gave Peg3 prom inh-1 8, HIF-2a block 10, CF NFkB inh 7, KKLEB tox 8, TWEAK Fn14 block -1 and TROY signal inh -6.
`Cc1ccc(C(=O)Nc2ccccc2C(=O)O)cc1S(=O)(=O)NCc1ccccc1` gave Peg3 prom inh-1 11, HIF-2a block -4, CF NFkB inh -1, KKLEB tox 16, TWEAK Fn14 block -6 and TROY signal inh 14.
`CCC1CCCCN1S(=O)(=O)c1ccc(C(=O)N(CCCN(C)C)c2nc3cc4c(cc3s2)OCO4)cc1` (stereo unspecified) gave Peg3 prom inh-1 59*, HIF-2a block -5, CF NFkB inh 26, KKLEB tox -23, TWEAK Fn14 block -14, TROY signal inh -7 and Peg3 prom inh-2 70*.
Screening CN(C)CCNc1ncnc2ccccc12 returned Peg3 prom inh-1 -6, HIF-2a block 0, CF NFkB inh 2, KKLEB tox 7, TWEAK Fn14 block 3 and TROY signal inh -5.
`O=C(CN1CCN(Cc2ccccc2Cl)CC1)N=Nc1c(O)[nH]c2ccccc12` gave Peg3 prom inh-1 54*, HIF-2a block 29, CF NFkB inh 25, KKLEB tox -17, TWEAK Fn14 block 1, TROY signal inh -1 and Peg3 prom inh-2 48*.
